# Screening results: PubChem, SRMLSC
# NADH coupling – inhibitors of PK/LDH coupling enzymes, profiling panel, artefact control, biochemical, MLSMR library; coupled PK/LDH NADH assays, four targets; IC50, µM (series often up to 10 µM); 65,000 tested, 0.02% active; AID 774, 2007;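 active means single-dose screening hits from any of four coupled enzyme assays that gave an IC50 when retested across doses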;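 further: the DPM-DC format reads NADH fluorescence rather than 340 nm absorbance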
# DPM-DC inhibit – S. pneumoniae DPM-DC inhibitors, primary screen, biochemical, PK/LDH-coupled NADH fluorescence; purified DPM-DC; calls only at 10 µM; 65,000 tested, 0.49% active; AID 556, 2006;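 active means the 320 compounds with the highest percent inhibition in the single-dose primary screen, excluding strongly autofluorescent ones, cut at about 32% in these data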;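 further: kinetic rate of NADH fluorescence loss reporting ADP formed by the decarboxylase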
# Fluor 339 460 – intrinsic fluorescence of library compounds, ex339/em460 – biochemical, MLSMR library, data from DPM-DC assay, artefact control, profiling panel | compound autofluorescence, ex339/em460 nm, NADH buffer; stronger effect = higher value; 1 = no-compound wells, NADH background | fluorescence fold increase at 10 µM | 65,000 tested, 5.5% active;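 active means at 10 µM, mean starting fluorescence two-fold or more over control wells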;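 further: signal is the first read of a kinetic run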
# A340 absorber – compound light absorbance at 340 nm, profiling panel, artefact control, biochemical, MLSMR library, data from PS, PMK, MK assays. compound absorbance at 340 nm, fold over control. 65,000 tested, under 10 active. fold change at 10 µM;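 active means at 10 µM dose, initial 340 nm absorbance at least 2 fold that of control wells; inactive means change under 2 fold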;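 further: initial absorbance extrapolated from kinetic A340 decline of NADH oxidation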
# Spn MK inh – S. pneumoniae MK inhibitors, primary screen, biochemical, PK/LDH-coupled NADH absorbance; inhibition, % at 10 µM; purified MK, PK/LDH-coupled NADH absorbance 340 nm; 65,000 tested, 0.48% active; AID 555, 2006; mevalonate kinase [Streptococcus pneumoniae D39];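 active means ranked among the strongest by inhibition in the single 10 µM screen, a fixed top-ranked set picked for dose follow-up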
# Spn PMK inh – S. pneumoniae PMK inhibitors, primary screen, biochemical, mevalonate pathway, pilot trial included | purified PMK, PK/LDH-coupled NADH absorbance 340 nm | inhibition, % at 10 µM | phosphomevalonate kinase (Streptococcus pneumoniae D39) | 65,000 tested, 0.49% active | AID 539, 2006;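 active means top-ranked compounds by inhibition in the single 10 µM screen, taking a fixed number of the strongest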
# Numbers stand for hits; n = inactive; x = not tested or not shown; + = active, no number. Sampled rows, rich in hits. Any-hit rate of the full collection: about 6.3%.
SMILES,NADH coupling,DPM-DC inhibit,Fluor 339 460,A340 absorber,Spn MK inh,Spn PMK inh
O=C(Nc1nc2c(ccc3ccccc32)s1)c1ccco1,n,n,2.8,n,n,n
N#Cc1nc(-c2ccc(OCc3ccccc3)cc2)oc1NCCCn1ccnc1,n,x,3.95,n,n,n
CCCOC(=O)c1cccc(NC(=O)C(C)(C)C)c1,n,n,n,n,n,n
COc1cc(-c2nnc(COc3ccc4ccccc4c3)o2)cc(OC)c1OC,n,n,n,n,n,28.0
Cc1nn(-c2ccccc2)c(Cl)c1C(=O)Nc1c(C)n(C)n(-c2ccccc2)c1=O,n,n,n,n,n,n
CCCCOc1ncnc2c1[nH]c1ccc(F)cc12,n,n,2.68,n,n,n
O=C(c1ccccc1F)N1CCC(N2CCCCCC2)CC1,n,n,n,n,n,n
O=C(CN(CCN1CCOCC1)C(=O)Cn1nnc(-c2ccc(F)cc2)n1)NC1CCCCC1,n,x,3.6,n,n,n
CCOC(=O)c1nnn(-c2nonc2N)c1CN(C)Cc1ccccc1,n,n,n,n,n,n
COc1ccc(CCNC(=O)c2nnn(-c3ccc4c(c3)OCCO4)c2N)cc1OC,n,n,n,n,n,n
CCCc1nc(SCC(=O)c2ccc(OC)cc2)c2c(=O)n(C)c(=O)n(C)c2n1,n,n,n,n,n,n
O=C(O)c1ccc(Cl)c(S(=O)(=O)N2CCCCCC2)c1,n,n,n,n,n,n
COc1ccc(CNC(=O)c2ccc3c(c2)N(C)C(=O)CS3=O)cc1 (configuration not stated),n,n,n,n,n,n
COc1cc(NC(=O)c2cc3c(C)nc4ccccc4c3o2)cc(OC)c1OC,n,n,n,n,n,n
CC(C)OCCCNC(=O)c1c(N)n(/N=C/c2ccccn2)c2nc3ccccc3nc12,n,n,n,n,n,n
CCCCC(=O)Nc1ccc2oc(-c3cccnc3)nc2c1,n,x,3.9,n,n,n
CC(=O)Nc1ccc(NC(=O)CN(c2ccccc2Cl)S(C)(=O)=O)cc1,n,n,n,n,n,n
COc1ccccc1C1CC(c2ccc(C)cc2)Nc2ncnn21 (configuration not stated),n,n,n,n,n,n
COc1ccc(C(=O)NCCCn2ccnc2)cc1,n,n,n,n,n,n
CC(=O)C(C)Oc1ccc2c3c(c(=O)oc2c1)CCCCC3 (configuration not stated),n,x,3.7,n,n,n
N#Cc1c(C(F)(F)F)cc(-c2ccccc2)nc1SCc1nc(N)nc(N2CCOCC2)n1,n,n,n,n,n,n
CC1(C)CC(=O)C2=C(C1)N(CCN1CCOCC1)C1=C(C(=O)CC(C)(C)C1)C2c1cccc(Cl)c1,n,x,4.3,n,x,n
CCN1CCN(C(=O)c2cc3c(=O)n4ccccc4nc3n2Cc2ccccc2)CC1,n,x,3.9,n,n,n
Cc1ccsc1C(=O)OCC(=O)Nc1sccc1C(N)=O,n,n,n,n,n,n
COc1ccc(C(=O)N(c2ccccc2)C2C=CS(=O)(=O)C2)cc1 (configuration not stated),n,n,n,n,n,n
SMILES,NADH coupling,DPM-DC inhibit,Fluor 339 460,A340 absorber,Spn MK inh,Spn PMK inh
Cn1c(NCCCO)nc2c(c1=O)C1(CCCCC1)Cc1ccccc1-2,n,x,3.8,n,n,n
CCCNC(=O)NC1C(NC(=O)NCCC)N(C)C(=O)N1C (configuration not stated),n,n,n,n,n,n
COCCCNC(=O)c1c(N)n(/N=C/c2cccnc2)c2nc3ccccc3nc12,n,x,2.33,n,n,n
Cc1nn(CCC(=O)O)c2nc(-c3cccnc3)cc(C(F)(F)F)c12,n,x,4.93,n,n,n
Cc1cccn2c(=O)c3cc(C#N)c(=NC(=O)c4ccncc4)n(CCCOC(C)C)c3nc12,n,x,3.6,n,n,n
CN(C1=NC(=O)C(CC(=O)Nc2ccc(Br)cc2)S1)c1ccc(O)cc1 (configuration not stated),n,n,n,n,n,n
CCc1nc(NCC(C)C)c(C#N)c2c1COC(C)(C)C2,n,x,2.1,n,n,n
